# Assay results published in PubChem BioAssay AID493033 (ICCB-Longwood Screening Facility, Harvard Medical School, 2011).
# Where “and” joins values, the source holds several entries; their conditions need not be identical. Identical values can stand only once. Hit rate of the full screen: of about 100,000 compounds, about 930 (0.93%) were called active. Rule as the data show it: active = inhibition mostly above about 56% (no sharp cut-off); inactive = mostly below about 77%. Only a selection was taken, and actives are over-represented in it overall. The source holds several records for some structures; these can differ, active in one and inactive in another.
# Molecular target: Salicylate synthase (Mycobacterium tuberculosis (strain CDC 1551 / Oshkosh)) (UniProt P9WFX0)
# Sequence (P9WFX0 whole entry, looked up): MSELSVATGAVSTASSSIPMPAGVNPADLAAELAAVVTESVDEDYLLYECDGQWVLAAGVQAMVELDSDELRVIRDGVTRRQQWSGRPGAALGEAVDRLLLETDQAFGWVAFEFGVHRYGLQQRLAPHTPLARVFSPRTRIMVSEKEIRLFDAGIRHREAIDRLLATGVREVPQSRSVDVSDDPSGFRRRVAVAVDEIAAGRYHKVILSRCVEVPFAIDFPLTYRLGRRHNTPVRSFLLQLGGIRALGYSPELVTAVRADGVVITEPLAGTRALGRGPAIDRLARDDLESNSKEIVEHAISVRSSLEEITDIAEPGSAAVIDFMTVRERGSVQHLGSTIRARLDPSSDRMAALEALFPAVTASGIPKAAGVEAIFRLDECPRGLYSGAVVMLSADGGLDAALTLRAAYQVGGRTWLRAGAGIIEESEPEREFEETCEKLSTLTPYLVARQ
# Test: MbtI salicylate synthase inhibitors, primary screen, biochemical, fluorescence intensity (AID 493033)
# Conditions: purified MbtI enzyme, fluorescence intensity read-out, stronger effect = higher value, concentration not given here
row,SMILES,inhibition
1,CCOC(=O)c1c(-n2cnnn2)sc(C)c1C,"589% [above what the read-out allows, likely interference] (inactive)"
2,S=c1[nH]nc(COc2ccccc2)o1,64% (active) and 19.4% (inactive)
3,CC(C)(C)CNC(=S)NN,-14.9% (inactive)
4,COc1ccc(Cc2nnc(SC)[nH]c2=O)cc1,10.6% (inactive)
5,Cc1ccc(OCc2n[nH]c(=S)n2C2CCCCC2)c2c1CCC2,70.4% (active)
6,COc1cccc(C(=O)Nc2ccccc2C#N)c1OC,-17.5% (inactive)
7,S=c1[nH]nc(Nc2ccccc2)s1,99.7% (active)
8,N#CC(C#N)=CNCCc1ccncc1,-4.8% (inactive)
9,COc1cc(OC)cc(C(=O)NC(C(=O)N2CCC2)C(C)C)c1 (centres undefined),-3.25% (inactive)
10,COc1cc2c(cc1OC)C(c1cc3cc4c(cc3[nH]c1=O)OCO4)N(C(=O)C1CCC1)CC2 (centres undefined),87.5% (inactive)
11,CCc1c(C)sc2nc(CC(=O)N3CCOCC3)[nH]c(=O)c12,-33.3% (inactive)
12,O=C1CSC2=NC3=C(CCCC3=C3SCCCS3)C(c3ccccc3)N12 (centres undefined),-4.55% (inactive)
13,CCS(=O)(=O)Nc1ccc(Cl)cn1,89.8% (inactive)
14,CCCCN=Cc1c(O)n(-c2ccc(Cl)cc2)c(=O)[nH]c1=O,21.5% (inactive)
15,CCN(CC)c1ccc2oc(=O)c(C)nc2c1,94.8% (active)
16,O=c1cc(CN2CCN(Cc3ccccc3)CC2)nc2sccn12,12% (inactive)
17,S=c1ccc2ccccc2[nH]1,82.2% (active)
18,COc1cccc(N2C(=O)C=CC2=O)c1,98.8% (active)
19,Cc1ccc(C(=O)CN(C)C2CCCCC2)cc1,12.6% (inactive)
20,Cc1ccc(NC(N)=O)cc1,-7.15% (inactive)
21,CCc1nc2cccnc2n1-c1ccc(CC(=O)NCCN2CCOCC2)cc1,2.4% (inactive)
22,CC(NC(=O)c1ccccc1NC(=O)c1ccco1)C(=O)NN(c1ccccc1)c1ccccc1 (centres undefined),31.5% (inactive)
23,O=C1CSc2ccccc2N1Cc1ccc(Cl)cc1,-5.75% (inactive)

row,SMILES,inhibition
1,COc1cccc(C(=O)Nc2ccc(N3CCCC3)cc2)c1,-7% (inactive)
2,CCCCn1c2c(c(=O)n(C)c1=O)C(c1ccc(OC)cc1)C1=C(CCCC1=O)N2 (centres undefined),-21% (inactive)
3,CCOC(=O)C1=C(C)NC(C)=C(C(=O)OCC)C1C(=O)OCc1cc(=O)n2cc(C)ccc2n1,-9.2% (inactive)
4,Cc1cc(C)n(CCCN)n1,-3.05% (inactive)
5,CCN(Cc1nc(-c2ccc(OC)c(OC)c2)no1)C(=O)CCC1CCCCC1,-0.6% (inactive)
6,COc1cccc(N2C(=O)/C(=C/c3ccsc3)C(=O)NC2=S)c1,29.9% (inactive)
7,CCCCS(=O)(=O)N(O)c1ccc(Cl)cc1,84.8% (active)
8,O=C(OCCCn1c(=O)[nH]c2ccccc21)c1ccc(S(=O)(=O)N2CCOCC2)cc1,-5% (inactive)
9,O=C(CSc1ccc(Br)cc1)c1ccco1,55.8% (active)
10,C=C(C)CNC(=S)N1CCNCC1,-14.4% (inactive)
11,CC(=O)Oc1ccc(N(C(C)=O)S(=O)(=O)c2ccc(Cl)cc2)cc1,-0.9% (inactive)
12,CCOc1cccc2sc(NC(C)=O)nc12,17.4% (inactive)
13,O=C(C1CCNCC1)N1CCCCC1,6.4% (inactive)
14,CCOC(=O)CSc1cc(C)nc(SCC(=O)OCC)n1,7.15% (inactive)
15,CC(C)(C)c1nc(=S)[nH][nH]1,59.2% (active)
16,O=C(O)CN1C(=O)/C(=C2/OC(=O)c3ccccc32)SC1=S,13.1% (inactive)
17,CCc1ccc(N/N=C(\C#N)C(=O)N2CCN(C)CC2)cc1,6% (inactive)
18,CC1CCCCC1NC(=O)COc1ccc(C#N)cc1 (centres undefined),-7.1% (inactive)
19,Cc1onc(-c2ccccc2)c1C(=O)Nc1cccc(C(F)(F)F)c1,-4.15% (inactive)
20,COc1ccc(C#N)cc1,-8.8% (inactive)
21,c1ccc(C(N2CCOCC2)N2CCOCC2)cc1,-2.5% (inactive)
22,CC(C)CN1C(=O)C=CC1=O,80.8% (active)
23,O=C(CSc1nccn1-c1ccc(F)cc1)Nc1ccccc1,9.1% (inactive)

row,SMILES,inhibition
1,CCOC(=O)c1oc2ccccc2c1CN1c2cccc3cccc(c23)S1(=O)=O,-5.65% (inactive)
2,O=C(c1ccco1)N1CCCCCCC1,-14.8% (inactive)
3,Cc1nn2c(=O)/c(=C/c3ccccc3)sc2nc1=O,-1.65% (inactive)
4,Cc1onc(-c2ccccc2)c1C(=O)NNc1ccc(C(C)(C)C)cc1,3.55% (inactive)
5,S=c1[nH]nc(-c2ccncc2)n1/N=C/c1cccnc1,-6.8% (inactive) and -8.55% (inactive)
6,CSc1ncnc2sc(-c3ccccc3)cc12,-44.5% (inactive)
7,O=C(O)CCCN1C(=O)/C(=C2\SC(=S)N(CCCC(=O)O)C2=O)SC1=S,88.5% (active)
8,COC(=O)c1ccc(N)cc1,16.6% (inactive)
9,O=C(OCC(=O)C12CC3CC(CC(C3)C1)C2)c1cccs1,13.6% (inactive)
10,O=C(CCCn1c(=O)oc2ccccc21)Nc1cccnc1,-8.05% (inactive)
11,O=C(COC(=O)/C=C/c1cccs1)Nc1ncc(Br)s1,0.8% (inactive)
12,Fc1ccc(NC(=S)N2CCN=C2Nc2ccc(F)cc2)cc1,72.3% (active)
13,CCc1ccc(N(C(C)=O)c2nc(CSc3nnc4n3CCCCC4)cs2)cc1,-11.7% (inactive)
14,CC(C)(C)c1ccc(CSc2nc3c(c(=O)[nH]2)CCC3)cc1,81.7% (active)
15,CCN1CCN(CCCNC(=S)Nc2ccc3nc(N4CCN(CC)CC4)cc(C)c3c2)CC1,35.8% (inactive)
16,CC(C(=O)N1CCOCC1)C1SC(=O)NC1=O (centres undefined),-3.8% (inactive)
17,Cc1ccc(-c2nnc(SCc3c(C)cc(C)cc3C)o2)cc1,-3.75% (inactive)
18,O=C(NCCC1=CCCCC1)Nc1ccc(Cl)cc1,-5% (inactive)
19,O=C(NCCCN1CCCC1)C1CCN(c2nc3ccccc3n3cccc23)CC1,-7.35% (inactive)
20,CCn1cnc2cc(NCc3ccccn3)ccc21,-5.05% (inactive)
21,CC1CC(=O)Nc2ccccc2N1C(=O)CSc1ccccn1 (centres undefined),-3.2% (inactive)
22,Cc1csc(NC(=O)C2CCC(CNS(=O)(=O)c3cccc4nsnc34)CC2)n1 (centres undefined),-0.3% (inactive)
23,N#CCCn1cnc2ccccc21,-6.55% (inactive)
